Bioassay records from PubChem BioAssay.
BH1578 lux ind – inducers of Vibrio cholerae quorum light production without autoinducers; activation, % at 18.7 µM; V. cholerae BH1578 lux reporter, luminescence, 6 h; AID 588436; 350,000 compounds, 0.16% hits; in the data active = activation mostly above about 9.7%, no sharp cut-off
PrPC TRFRET – cell surface PrPC inhibition, primary TR-FRET screen | P04156 | TR-FRET read-out | inhibition, % at 13.8 µM | 370,000 compounds, 0.43% hits; in the data active = inhibition above about 24%; also: 0% = median of the test wells and 100% = reference compound wells
PrP 5UTR inh – suppresses PrP 5' UTR mRNA reporter expression; cell-based PrP 5' UTR mRNA reporter, plate reader; inhibition, % (no concentration beside the values); AID 488862; 340,000 compounds, 0.35% hits; in the data active = inhibition above about 52%; also: 0 = median of the neutral control wells
PriA SSB inh – inhibitors of Klebsiella pneumoniae PriA binding to SSB C-terminal tail; AlphaScreen SSBct-PriA binding, biotinylated peptide; inhibition, % at 33 µM; 430,000 compounds, 0.6% hits; in the data active = inhibition mostly above about 37%, no sharp cut-off; inactive = mostly below about 20%;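 also: plate controls were negative control peptide for no effect and reference peptide for full effect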
FadD28 binding – M. tuberculosis FadD28 bisubstrate binding inhibition | 360,000 compounds, 0.22% hits | AID 588549 | FadD28 bisubstrate probe binding, fluorescence polarization | inhibition, % at 12.5 µM; in the data active = inhibition above about 8.5%, passing the limit was not always enough
PrP 5UTR single – prion 5' UTR mRNA inhibition, cherry-pick retest; 1,100 compounds, 48% hits; inhibition, % at 2.5 µM; shares compounds with PrP 5UTR inh; cell-based prion protein 5' UTR reporter, plate reader; in the data active = inhibition above about 54%
Starred values were filed as active, the others as inactive; i = inactive; / = no result given. A selection: hits, their analogues and other compounds. The true share with any hit is near 1.4%.

SMILES	BH1578 lux ind	PrPC TRFRET	PrP 5UTR inh	PriA SSB inh	FadD28 binding	PrP 5UTR single
O=[N+]([O-])c1ccc(N/N=C\C(O)C(O)C(O)CO)cc1 (stereo unspecified)	/	/	/	-5.0	/	/
O=C(Nc1ccccc1Cl)c1ccc(C(=O)Nc2ccccc2Cl)cc1	-1.0	-4.2	75.6*	-8.4	0.6	1.1
COCc1[nH]nc2c1C(c1c(F)cccc1Cl)C(C#N)=C(N)O2 (stereo unspecified)	0.5	5.2	-8.3	4.0	-2.5	/
Clc1ccccc1N=Nc1ccccn1	-1.1	-8.5	68.1*	7.2	1.4	-22.5
O=C(NN=Cc1ccco1)c1cnccn1	/	/	/	9.6	/	/
Cc1ccc(C)c(N2CCN(C(c3ccccc3)c3nnnn3C(C)(C)C)CC2)c1 (stereo unspecified)	/	8.2	/	/	/	/
COc1ccc(-c2ccc(N3CCCC(C(=O)N4CCN(C)CC4)C3)nn2)cc1 (stereo unspecified)	/	/	/	-5.0	/	/
CCC(=O)c1cn(CC(=O)Nc2cccc(C)c2C)c2ccccc12	-0.5	18.5	-21.5	3.2	0.0	/
COc1ccc(-c2nsc3c(N4CCCCC4)ncnc23)cc1	i	0.0	72.2*	-5.2	-0.1	70.0*
Cn1cnc2nc[nH]c2c1=O	-0.7	5.5	54.7*	-14.6	-2.6	-7.3
COc1ccccc1-c1sc2cc3c(cc2c1-c1ccc(OCCN2CCCCC2)cc1)OCO3	-0.9	4.5	-23.2	13.8	-10.1	/
NC(=O)c1cc2c3ccccc3ccn2c1-c1ccccc1	i	-4.7	71.5*	-4.8	-2.9	90.3*
N=c1c2c(n(Cc3ccc([N+](=O)[O-])cc3)c3c1CCC3)CCCC2	i	-7.0	80.0*	-0.8	-3.0	-2.4
Cc1onc(-c2ccccc2Cl)c1C(=O)Nc1nnc(C2CC(=O)N(c3ccccc3)C2)o1 (stereo unspecified)	/	/	/	-10.0	/	/
Cn1c(O)c(C=NC2CCCCC2)c(=O)[nH]c1=S	-0.2	6.2	53.1*	-9.5	-4.4	-21.1
O=C(N/N=C/c1ccncc1)c1cccc(N/N=C/c2ccncc2)c1	-0.2	5.6	71.6*	/	0.9	-1.8
CCOC(=O)C1=CN(Cc2ccco2)S(=O)(=O)N(C)C1c1ccc2ccccc2c1 (stereo unspecified)	-1.6	0.3	54.5*	-12.6	-1.4	-6.6
COC1C(O)C(C)OC(OC2CCC3(C)C(CCC4C3C(O)CC3(C)C(C5=CC(=O)OC5)CCC43O)C2)C1O (stereo unspecified)	-5.6	8.1	87.4*	-14.1	-2.6	82.3*
Cc1ccc(C(=O)N(c2ccc(Br)cc2)C2C=CS(=O)(=O)C2)cc1 (stereo unspecified)	/	/	/	-9.0	/	/
COc1ccc(OC)c(NC(=O)CSc2nnc(Cc3cccn3C)n2CCc2ccccc2)c1	-0.5	2.8	-10.7	33.3	0.6	/
COc1cc(SC)ccc1C(=O)Nc1ccc(Br)cn1	i	-6.6	68.2*	-2.9	-1.7	67.0*
C=C(C1=CCN(S(=O)C(C)(C)C)[C@@H]1CCO)c1ccccc1 (stereo partly specified)	-2.2	3.0	58.8*	0.2	0.4	-13.8
CCn1nccc1C(=O)Nc1nc(-c2ccc(OC)cc2OC)cs1	/	/	/	4.0	/	/
CC(C)c1ccc(/C=N/Nc2ccc(C(=O)O)cc2)cc1	1.6	13.4	63.4*	/	0.9	39.5
CC(C)CC(=O)N1CCN(c2ccc(-n3cccn3)nn2)CC1	/	/	/	4.0	/	/
SMILES	BH1578 lux ind	PrPC TRFRET	PrP 5UTR inh	PriA SSB inh	FadD28 binding	PrP 5UTR single
CC1CN(C(=O)[C@@H]2CCCN2S(=O)(=O)c2ccc(Cl)cc2)CC(C)O1 (stereo partly specified)	/	0.9	84.5*	1.6	0.1	-11.6
CC(C)Cn1c(-c2cccc(S(=O)(=O)N3CCOCC3)c2)n[nH]c1=S	i	7.6	76.7*	5.0	-2.6	-18.5
CCOC(=O)c1nn(-c2cccc(Br)c2)c(=O)cc1OCc1ccccc1C	/	/	/	1.0	/	/
Cc1cc(N)nc(=O)n1C1CC(O)C(CO)O1 (stereo unspecified)	-1.9	-6.7	59.3*	0.1	-0.6	-6.8
O=C1/C(=C/c2cccc([N+](=O)[O-])c2)CC/C1=C\c1cccc([N+](=O)[O-])c1	/	/	/	-20.0	/	/
Cn1nc(CN(Cc2ccco2)C(=O)c2cccn(C)c2=O)c2c1CCC2	/	/	/	-3.0	/	/
Cc1ccc(N(C(C)C(=O)O)S(=O)(=O)c2c(C)[nH]c(=O)[nH]c2=O)cc1 (stereo unspecified)	-0.4	-2.9	-8.2	-15.7	0.2	/
S=C(Nc1ccccc1)Nc1ccc(OCc2ccc(Cl)cc2Cl)cc1	i	5.6	89.0*	1.3	-2.3	87.2*
COc1ccccc1NC(=O)C(=O)NCC1(c2ccc(F)cc2)CC1	/	/	/	-9.0	/	/
Nc1ccc2c(c1)CN(S(=O)(=O)c1ccccc1)CC2	/	/	/	23.0	/	/
O=c1[nH]cnc2c1ncn2[C@@H]1O[C@H](CO)[C@@H](O)[C@H]1O	i	-12.8	79.3*	-11.7	0.9	-6.6
COc1cc(S(=O)(=O)N2CCN(c3ccccc3)CC2)c(C)cc1Br	/	/	/	-1.0	/	/
COc1cc(C2c3cc4c(cc3CC3COC(=O)C32)OCO4)cc(OC)c1OC (stereo unspecified)	-0.4	11.7	55.2	-1.7	0.4	/
Nc1ncnc(Nc2cccc3ccccc23)c1[N+](=O)[O-]	/	/	/	-16.0	/	/
CN1CCN(Cc2nc3ccccc3n2C)CC1CCO (stereo unspecified)	i	1.0	-16.8	3.2	0.0	/
Cc1cccn2c(=O)nc(SCC(=O)c3ccccc3)nc12	3.6	-5.2	-42.0	-0.3	0.5	/
Cc1ccc(-c2cc(C(=O)N/N=C/c3c(C)nn(-c4ccccc4)c3C)[nH]n2)cc1	0.9	21.9	70.2*	/	-0.4	88.4*
CN(C)CCN(C(=O)c1ccc(S(=O)(=O)N2CCCCCC2)cc1)c1nc2ccc(F)cc2s1	/	/	/	15.0	/	/
CC(=O)Nc1ccc(Nc2cc(C)nc3c(-c4ccccc4)cnn23)cc1	-0.3	15.8	59.6*	-42.8	3.5	-4.3
Cc1nc2cc(-c3ccccc3)sc2c(=O)n1N	-0.1	-2.4	80.9*	-7.9	1.2	78.5*
COc1cc(O)c(C(=O)O)c(-c2cc(O)c(O)cc2C)c1	-0.3	8.4	68.3*	-12.5	2.2	-16.2
C[C@]12CC[C@H](O)C[C@H]1CC[C@@H]1[C@@H]2CC[C@]2(C)[C@@H](C3=CC(=O)OC3)CC[C@]12O	-1.1	-1.0	77.2*	-11.9	-2.1	84.1*
COc1ccc(-c2sc(Nc3ccccc3)n[n+]2-c2ccc(F)cc2)cc1Br	i	-4.1	-19.0	-0.8	-0.2	/
Cc1cccc(NC(=S)N(CCCN2CCOCC2)Cc2cn(C)c3ccccc23)c1	-0.7	7.5	-7.3	-7.8	-2.6	/
O=C(CCCS(=O)(=O)Cc1ccccc1)Nc1nc2ccc(Cl)cc2s1	/	/	/	0.0	/	/
SMILES	BH1578 lux ind	PrPC TRFRET	PrP 5UTR inh	PriA SSB inh	FadD28 binding	PrP 5UTR single
CS(=O)(=O)N(CC(=O)NCCSc1ccccn1)c1ccc(F)cc1	-1.9	0.9	51.8*	-15.6	-0.8	4.0
CCCCCc1cc(=O)oc2c(C(CCN3CCCC(C)C3)c3cc(OC)c(OC)c(OC)c3)c(OC)cc(OC)c12 (stereo unspecified)	i	/	-27.9	13.2	-9.4	/
O=C(NC1CCCCC1)N1CCN(c2ccccc2)CC1	-0.6	0.5	67.0*	-2.4	-4.5	-36.2
CCc1ccccc1NC(=O)CSc1nc2ccccc2nc1N1CCOCC1	-0.1	5.8	58.1*	-7.9	-0.6	-7.9
CCOC(=O)C1=C(CC)Nc2ccccc2NC1=NS(=O)(=O)c1ccccc1OC	/	/	/	0.4	/	/
CSC1=NSC2=NC(=O)/C(=C\c3coc4ccccc4c3=O)C(=N)N12	i	-3.2	-34.0	-1.1	5.2	/
